The values that follow come from PubChem BioAssay (NCI).

SMILES strings stand for the structures. This is part of a sample that, as a whole, favours compounds with a hit. Of some 79,000 tested, about 15% had one in any assay. Values without a mark were called inactive. Calls of active or inactive are those of the source. Rule as the data show it: active = growth inhibition above about 70%; inactive = the rest.

This test can be described thus: NCI Yeast Anticancer Drug Screen. Data for the mlh1 rad18 strain (AID 175). The note with it: S. cerevisiae mlh1 rad18 strain growth inhibition; at 5.0 µM (retest, dose inferred, filed as 0.5); hits give high values. Put shortly:
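Vehicle-treated cultures served as the reference for growth inhibition in a yeast strain carrying DNA damage repair alterations exposed to each compound.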
`Cc1ccccc1N1C(=O)C(=O)c2cccc(C)c21`: the growth inhibition is 0%.

As to `Nc1n[nH]c(=O)c2cccnc12`, the growth inhibition was 2%.

On to `CCCCNCCCNCCCNC(=O)c1csc(-c2csc(CCNC(=O)C(NC(=O)C(C)C(O)C(C)NC(=O)C(NC(=O)c3nc(C(CC(N)=O)NCC(N)C(N)=O)nc(N)c3C)C(OC3OC(CO)C(O)C(O)C3OC3OC(CO)C(O)C(OC(N)=O)C3O)c3cnc[nH]3)C(C)O)n2)n1` (stereo not given), for which the growth inhibition was 98% (active).

Regarding `c1ccc(-c2ccc(-c3cnc(-c4ccc(-c5ccccc5)cc4)o3)cc2)cc1`, the growth inhibition is -6%.

For `CN(C)C=Nc1ccc2nonc2c1`, the growth inhibition is 8%.

Regarding `COC(=O)C(CCC(=O)Cc1ccccc1)N1C(=O)c2ccccc2C1=O` (stereo not given), the growth inhibition is 16%.

Take `O=S(=O)(Nc1ccccc1)c1ccccc1CC(O)(c1ccccc1)c1ccccc1`: the growth inhibition was 90% (active).

For the molecule `O=C1OC(=O)C2C=CC=CC12` (stereo not given), the growth inhibition was 14%.

Consider `CCOC(=O)N/N=C/c1ccc([N+](=O)[O-])o1`, for which the growth inhibition was 17%.

As to `CN=C(N)N/N=C(\C)c1ccc2c(ccc3ccccc32)c1`, the growth inhibition was 35%.

On to `O=C(C(/C=N/C(=S)NCc1ccccc1)=C(/O)c1ccccc1)c1ccccc1`, for which the growth inhibition is 12%.

In the case of `Cc1nc(Nc2ccc(Cl)cc2)sc1C(=O)Nc1cccc2c(=O)[nH][nH]c(=O)c12`, the growth inhibition is 14%.

In the case of `Cc1c2ccccc2c(C)c2c1cc(F)c1ccccc12`, the growth inhibition was 55%.

In the case of `CC1=C(C(=O)Nc2ccccc2)C(c2cc(Cl)cc(Cl)c2)C(C(=O)Nc2ccccc2)=C(C)N1`, the growth inhibition was -4%.

Turning to `O=[N+]([O-])/C(Br)=C\c1ccc([N+](=O)[O-])cc1`, the growth inhibition is 54%.

Regarding `CC1=CC(C)(C)Nc2cc(N)ccc21`, the growth inhibition was -148%.

Consider `Fc1ccc2nncc(SCc3ccccc3)c2c1`, for which the growth inhibition is -2%.

Consider `CN(C)c1ccc(-c2c(C#N)c(-c3ccccc3)n(NS(=O)(=O)c3ccccc3)c(=O)c2C#N)cc1`, for which the growth inhibition is 17%.

`Cc1cc(N2C(=O)CCSC2=S)ccc1Cl`: the growth inhibition was 82% (active).

In the case of `C=C(c1ccccc1)[P+](c1ccccc1)(c1ccccc1)c1ccccc1`, the growth inhibition was 98% (active).

As for `Cc1cc(Br)c2ccccc2c1N`, the growth inhibition is -3%.

Consider `CC1C[N+](C)(C)C(C)C(=O)C1(c1ccccc1)c1ccccc1` (stereo not given), for which the growth inhibition is -6%.

As to `CC(=O)N(C1=CC(=O)c2ccccc2C1=O)c1ccc(C)cc1`, the growth inhibition was 27%.

`CC(c1ccccc1)n1c2ccccc2c2c(N)ncnc21` (stereo not given): the growth inhibition is 32%.

Turning to `CC(=O)O/N=C1/CCC2C3CC=C4CC(OC(C)=O)CCC4(C)C3CCC12C` (stereo not given), the growth inhibition was 34%.

In the case of `c1cc(CCSSCCc2ccncc2)ccn1`, the growth inhibition is 2%.

In the case of `CC1=C(C(=O)Nc2cc(C)ccc2C)C(c2cccc([N+](=O)[O-])c2)C(C(=O)Nc2cc(C)ccc2C)=C(C)N1`, the growth inhibition is 17%.

Regarding `ClC1=CC(Cl)=C2N=C(C(Cl)(Cl)Cl)N=C3N=C(C(Cl)(Cl)Cl)N=C1N32`, the growth inhibition is 36%.

In the case of `C[n+]1c(-c2ccc(/C=N/Nc3n[nH]c(=S)n3/N=C/c3ccc(-c4cn5ccsc5[n+]4C)cc3)cc2)cn2ccsc21`, the growth inhibition was -2%.

On to `CC1(C)OC(=O)C(=NNc2ccccc2[N+](=O)[O-])C(=O)O1`, for which the growth inhibition is 2%.

Take `CC(CCCOC(c1ccccc1)(c1ccccc1)c1ccccc1)OC(=O)Nc1ccccc1` (stereo not given): the growth inhibition was 93% (active).

Regarding `CCN(CC)c1ccc2nc3ccc(N(CC)CC)cc3[n+](-c3ccccc3)c2c1`, the growth inhibition is 99% (active).

With `CC1OC(C)C(O)C2=C1C(=O)c1ccccc1C2=O` (stereo not given), the growth inhibition is 23%.

In the case of `CCCCCCCCCCCCS(=O)(=O)CC(Br)C(=O)c1ccco1` (stereo not given), the growth inhibition is 68%.

For the molecule `NC(=O)NOCC1NC(=O)NC1=O` (stereo not given), the growth inhibition was 1%.

For `O=C(O)C1C(=O)OC2CCCCC21` (stereo not given), the growth inhibition is -2%.

For the molecule `C=CCNC(=S)N/N=C(\CCC)c1ccccn1`, the growth inhibition was 99% (active).

On to `Nc1ccc2c(c1)S(=O)(=O)c1cc(N)ccc1-2`, for which the growth inhibition was 26%.

Turning to `CN1C(=O)c2cccc3cc([N+](=O)[O-])cc(c23)C1=O`, the growth inhibition is 15%.

As to `C/C(=N\NC(=S)NC12CC3CC(CC(C3)C1)C2)c1ccccn1`, the growth inhibition is -7%.
